Laboratory results reported in PubChem BioAssay.
The source made the active and inactive calls.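 Rule for the calls: active = viability increase at or above a cutoff of the median across tested compounds plus 3 SD (cut at about 8.5% in these data, passing the limit was not always enough); inconclusive = some gains above the cutoff, reason not given; inactive = the rest.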

test: viability gain of MRP-1-high H69AR cells under doxorubicin, pilot screen, MRP-1 activator project, CellTiter-Glo, duplicate (AID 807); conditions: H69AR viability with doxorubicin, CellTiter-Glo luminescence; at 10 µM; active compounds read high;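 note: compound pretreatment 18-22 h then 72 h combined with doxorubicin; 0% = doxorubicin alone and 100% = vehicle without doxorubicin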

For `CN(C)C1(c2nnnn2-c2ccc(Cl)cc2)CCCCC1`, which viability increase is on record?
The viability increase was 0.76% (inactive).

With `O=c1cccc2n1CC1CC2CN(Cc2ccc3c(c2)OCO3)C1` (centres undefined) as the compound, how does the viability increase read?
Its viability increase is -2.71% (inactive).

Which viability increase does the source give for `O=C(Nc1ccccc1OC(=O)N1CCCCC1)N1CCCCC1` here?
Its viability increase is -2.07% (inactive).

Which viability increase does the source give for `CCOC(=O)c1c(C)n(Cc2ccco2)c2ccc(OC)cc12` here?
Its viability increase is -4.85% (inactive).

Which viability increase does the source give for `Cc1cc(Br)ccc1N1C(=O)CC(=O)NC1=O` here?
Its viability increase is -0.25% (inactive).

For `O=C(O)C1CN2CCC1CC2` (centres undefined), which viability increase is on record?
The viability increase was -0.31% (inactive).

For `O=C(Cc1ccccc1)Oc1cccc(N2C(=O)CCC2=O)c1`, which viability increase is on record?
The viability increase was -0.69% (inactive).

For `CCOc1ccc(-n2c(CC)nc3ccccc3c2=O)cc1`, which viability increase is on record?
The viability increase was -1.18% (inactive).

For `CCOc1ccccc1C1SCC(=O)Nc2c1c(=O)[nH]n2C(CC)CC` (centres undefined), which viability increase is on record?
The viability increase was -0.06% (inactive).

Which viability increase does the source give for `C=Cn1ccnc1P(=S)(c1ccn(C)c1)c1nccn1C=C` here?
Its viability increase is 0.29% (inactive).

For `O=c1cccc2n1CC1CC2CN(C(c2ccccc2)c2sc3ncnn3c2O)C1` (centres undefined), which viability increase is on record?
The viability increase was -1.49% (inactive).

Which viability increase does the source give for `O=c1c2ccccc2nc(-c2cccs2)n1-c1cnccn1` here?
Its viability increase is -1.4% (inactive).

Which viability increase does the source give for `C=Cn1ccnc1P(=S)(c1c(C)nn(-c2ccccc2)c1C)c1nccn1C=C` here?
Its viability increase is -2.8% (inactive).

For `O=C(CN1CC(c2ccccc2)CC1=O)Nc1ccc(F)cc1` (centres undefined), which viability increase is on record?
The viability increase was -3.89% (inactive).

For `Cc1ccnc(-n2c(C)nc3ccccc3c2=O)c1`, which viability increase is on record?
The viability increase was -2.48% (inactive).

For `CCCCCn1c(=O)c(C(=O)Nc2ccncc2)c(O)c2ccccc21`, which viability increase is on record?
The viability increase was -8.28% (inactive).

With `C=Cn1ccnc1P(=S)(c1cc(N(CC)CC)ns1)c1nccn1C=C` as the compound, how does the viability increase read?
The viability increase was -0.61% (inactive).

With `O=C1CC(=O)N(c2ccc(Cl)cc2Cl)C(=O)N1` as the compound, how does the viability increase read?
The viability increase was 0.06% (inactive).

Which viability increase does the source give for `COc1ccc(CC2C(=O)NC(=O)N(c3ccccc3)C2=O)c(OC)c1` (centres undefined) here?
Its viability increase is -1.2% (inactive).

With `O=C(c1ccc2c(c1)OCO2)N1CCC2(CC1)OCCO2` as the compound, how does the viability increase read?
Its viability increase is 1.06% (inactive).

Which viability increase does the source give for `CCOC(=O)C1SC2(C(F)(F)C(F)F)CC1(O)c1c(c(OC)c3occc3c1OC)O2` (centres undefined) here?
The viability increase was -0.89% (inactive).

With `CN1CC=C(c2c[nH]c3ccccc23)CC1` as the compound, how does the viability increase read?
Its viability increase is -3.51% (inactive).

Which viability increase does the source give for `CC12CN3CC(C)(CN(C1)C3c1ccco1)C2=O` (centres undefined) here?
Its viability increase is -0.55% (inactive).

Which viability increase does the source give for `COc1cc(CN2CC3CC(C2)c2cccc(=O)n2C3)cc(OC)c1OC` (centres undefined) here?
The viability increase was -2.25% (inactive).
